Among the data in PubChem BioAssay (NCATS) are outcome, Potency and max response values, retold here.

Where “and” joins values, the source holds several entries; their conditions need not be identical. Equal values may be shown once. Unmarked numbers belong to inactive results. Results filed as inconclusive are left out. Calls of active or inactive are those of the source. Unless noted, calls follow the shape of the dose curve; as a rule, active = well fitted curve in the direction sought with a large enough effect; inconclusive = small, poorly fitted or top-dose-only effect, or another doubt; inactive = no such curve, though single readings can be large; an effect the other way counts as inactive or inconclusive.

A short description of test [1]: Cellular Toxicity (caspase-3) BJ (AID 658). The following applies: BJ fibroblasts, luminescence, normalized: DMSO 0%, staurosporine 100%; series mostly up to 91.7 µM. Put shortly: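 Luminescent aminoluciferin-substrate cleavage reports caspase 3/7 activity in normal human BJ fibroblasts after 16 hr compound exposure at 37 °C. Normalized to DMSO (basal) and 10 uM staurosporine (100%); AC50 from Hill fit of concentration-response.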

A short description of test [2]: Cellular Toxicity (caspase-3) MRC-5 (AID 659). As to conditions: MRC-5 cells, luminescence, normalized: DMSO 0%, 10 µM staurosporine 100%; series mostly up to 91.7 µM. Put shortly: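 Luminescence from caspase-cleaved aminoluciferin substrate (Caspase-Glo 3/7, 1 hr RT) reports caspase 3/7 activity in MRC-5 lung fibroblasts after 16 hr compound exposure. Normalized to DMSO basal and 10 uM staurosporine as 100%; AC50 from Hill fits.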

Test [3] in a line: Cellular Toxicity (caspase-3) Mesangial (AID 660).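 Also: combined caspase 3 and 7 activity read by Caspase-Glo luminescence; cells exposed to compound for 16 h before the caspase read.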 The following applies: mesangial cells, normalized: DMSO 0%, 100 µM tamoxifen 100%; series mostly up to 91.7 µM. The gist of the method: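 Human renal glomerular mesangial cells, 1000/well, 5 h at 37 C before 16 h compound treatment. Caspase-Glo 3/7 luminescence after 20 min; normalized to DMSO and 100 uM tamoxifen, AC50 from Hill fit.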

Test [4] in a line: Cellular Toxicity (caspase-3) SK-N-SH (AID 661). The following applies: SK-N-SH caspase-3 activation, qHTS, DMSO as zero, staurosporine as full; series mostly up to 91.7 µM. Put shortly:
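Human SK-N-SH neuroblastoma cells, 1500/well, were exposed to compounds for 16 hours at 37 °C. Caspase-Glo 3/7 luminescence was normalized to DMSO (basal) and 10 uM staurosporine (100%), and AC50 came from a Hill fit.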

A short description of test [5]: Cellular Toxicity (caspase-3) H-4-II-E (AID 663). Also: potency is read from the fitted curve at half-maximal effect.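 As to caspase-3 activation: cells exposed to compound for 16 hr before readout.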 As to conditions: H-4-II-E rat hepatoma; Potency: caspase-3 activation; series mostly up to 92.2 µM. Put shortly: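 Luminescence from caspase-cleaved aminoluciferin substrate, read 20 min after reagent addition, reports caspase 3/7 activation in rat H-4-II-E cells after 16 hr compound exposure. Normalized to DMSO (basal) and 100 uM tamoxifen (100%); AC50 from Hill fits.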

The nature of test [6]: Cellular Toxicity (caspase-3) Hek293 (AID 664).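 Also: cells exposed to compound for 16 h at 37 °C before readout.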 As to conditions: HEK293 caspase-3 activation, DMSO = 0%, 100 µM tamoxifen = 100%; series mostly up to 92.2 µM. The gist of the method: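 HEK293 cells in complete medium treated 16 h at 37 °C, then Caspase-Glo 3/7 luminescence read after 20 min at room temperature. Normalized to DMSO and 100 uM tamoxifen; AC50 from Hill fit of concentration-response.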

A short description of test [7]: Cellular Toxicity (caspase-3) N2a (AID 665).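 Also: compound exposure lasted 16 h at 37 °C before readout.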 The following applies: N2a cells, luminescence, normalized: DMSO 0%, 10 µM staurosporine 100%; series mostly up to 92.2 µM. The gist of the method: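 Mouse N2a neuroblastoma cells, 1500 per well, treated 16 h at 37 °C in complete medium; caspase-3/7 activity by Caspase-Glo luminescence after 1 h. Normalized to DMSO and 10 uM staurosporine; AC50 from Hill fits.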

Test [8] in a line: Cellular Toxicity (caspase-3) Renal Proximal Tubule (AID 667).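 Also: cells exposed to compound for 16 hours at 37 °C before detection.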 As to conditions: renal proximal tubule cells, primary cells freshly taken from rat, solvent-only wells 0%, staurosporine 100%; series mostly up to 91.7 µM. Put shortly:
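Luminescent caspase 3/7 signal from peptide-aminoluciferin cleavage measures apoptosis in freshly isolated rat kidney proximal tubule cells after 16 h compound exposure. Concentration-response data are normalized to DMSO and 10 uM staurosporine, and AC50 values come from Hill equation fits.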

Test [9] is described as follows: Cell Viability - LYMP1-002 - Assay at 16 hr (AID 948). Also: potency is read from the fitted curve at half-maximal effect. The following applies: LYMP1-002 lymphoblastoid cell viability; series mostly up to 92.2 µM. The gist of the method:
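LYMP1-002 human lymphoblastoid cells, 2500/well; 5 hr 37 C; cpd 16 hr 37 C; CellTiter-Glo 30 min RT; luminescence (ATP). Concentration-response, Hill-fit AC50. Pos ctrl tetraoctylammonium bromide.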

Test [10] in a line: MultiTox-Fluor Cytotoxicity Assay - LYMP1-003 - Live Cells (AID 962).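 Also: 0% = DMSO only and full loss = 92 µM tetraoctylammonium bromide; cytotoxic hits lower the live-cell protease signal.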 The following applies: LYMP1-003 lymphoblastoid cells, MultiTox-Fluor live-cell protease fluorescence; series mostly up to 92.2 µM. Put shortly: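 LYMP1-003 lymphoblastoid cells, 2500/well in complete medium, treated 16 h at 37 C; live-cell protease cleavage of GF-AFC read by fluorescence (Ex/Em 405/510) after 60 min reagent; AC50 from Hill fits of concentration-response.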

Test [11] is described as follows: Cell Viability - LYMP1-003 - Assay at 40 hr (AID 964). Also: nearly all actives have a fitted effect of over 60% in size. Also: potency is read from the fitted curve at half-maximal effect. As to conditions: LYMP1-003 lymphoblastoid viability; series mostly up to 92.2 µM. The gist of the method:
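LYMP1-003 human lymphoblastoid cells, 2500/well, preincubated 5 h at 37 C, then treated with compound for 40 h at 37 C. Intracellular ATP read by CellTiter-Glo luminescence after 30 min at room temperature; AC50 from Hill-equation fits.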

Test [12] in a line: Cell Viability - LYMP2-003 (AID 965).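 Also: cells exposed to compounds for 24 h before reading; nearly all actives have a fitted effect of over 50% in size.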 Also: potency is read from the fitted curve at half-maximal effect. The following applies: LYMP2-003 lymphoblastoid cell viability; series mostly up to 92.2 µM. The gist of the method: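 CellTiter-Glo luminescence (cellular ATP) after 24 h compound exposure at 37 C in complete medium; 2500 cells/well, 5 h settling beforehand. Concentration-response fitted to standard Hill equation for AC50. Tetraoctylammonium bromide served as positive control.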

The nature of test [13]: Cell Viability - LYMP2-005 (AID 967). Also: potency is read from the fitted curve at half-maximal effect. As to conditions: LYMP2-005 lymphoblastoid cell viability; series mostly up to 92.2 µM. Put shortly: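 Steps: seed 2500 LYMP2-005 cells/well, incubate 5 h at 37 C, add compound, incubate 24 h at 37 C, add CellTiter-Glo, wait 30 min at RT, read luminescence. Concentration-response data fitted to Hill equation for AC50.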
Test [14] can be described thus: Cell Viability - LYMP2-011 (AID 969). Also: nearly all actives have a fitted effect of over 60% in size. Also: potency is read from the fitted curve at half-maximal effect. As to conditions: LYMP2-011 lymphoblastoid cells viability; series mostly up to 92.2 µM. The gist of the method: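 2500 cells/well in complete medium, compound-treated 24 h at 37 C. Viability read as intracellular ATP by CellTiter-Glo luminescence after 30 min at room temperature. AC50 from Hill fits of qHTS concentration-response data.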

Test [15] is described as follows: Cell Viability - LYMP2-013 (AID 970). Also: nearly all actives have a fitted effect of over 55% in size. Also: potency is read from the fitted curve at half-maximal effect. The following applies: LYMP2-013 lymphoblastoid cells viability; series mostly up to 92.2 µM. The gist of the method: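 Human lymphoblastoid LYMP2-013 cells, 2500/well, treated 24 h at 37 C in complete medium; viability as intracellular ATP by CellTiter-Glo luminescence after 30 min. AC50 from Hill fits of qHTS concentration-response.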

Test [16] in a line: Cell Viability - LYMP2-017 (AID 972). Also: nearly all actives have a fitted effect of over 55% in size. Also: potency is read from the fitted curve at half-maximal effect. As to conditions: LYMP2-017 lymphoblastoid cell viability; series mostly up to 92.2 µM. Put shortly:
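LYMP2-017 human lymphoblastoid cells (2500/well) settled 5 hr at 37 C, then exposed to compound 24 hr at 37 C in complete medium. Viability taken as intracellular ATP by CellTiter-Glo luminescence after 30 min at RT; AC50 from Hill fits.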

Test [17] is described as follows: Cell Viability - LYMP2-019 (AID 973). Also: nearly all actives have a fitted effect of over 55% in size. Also: potency is read from the fitted curve at half-maximal effect. The following applies: LYMP2-019 lymphoblastoid cell line viability; series mostly up to 92.2 µM. Put shortly: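 Human lymphoblastoid LYMP2-019 cells (2500/well) preincubated 5 h at 37 C, then treated 24 h at 37 C in complete medium. Viability by CellTiter-Glo ATP luminescence after 30 min at room temperature; AC50 from Hill fits.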

Test [18] in a line: Cell Viability - LYMP2-023 (AID 975). Also: nearly all actives have a fitted effect of over 55% in size. Also: potency is read from the fitted curve at half-maximal effect. The following applies: LYMP2-023 lymphoblastoid cell viability; series mostly up to 92.2 µM. Put shortly: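 LYMP2-023 human lymphoblastoid cells, 2500/well, preincubated 5 hr at 37 C, then compound-treated 24 hr at 37 C in complete medium. CellTiter-Glo luminescence (ATP) after 30 min at room temperature; AC50 from Hill-equation fits; tetraoctylammonium bromide positive control.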

Test [19] in a line: Cell Viability - LYMP2-025 (AID 976). Also: potency is read from the fitted curve at half-maximal effect. As to conditions: LYMP2-025 lymphoblastoid cell viability; series mostly up to 92.2 µM. Put shortly:
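Human lymphoblastoid LYMP2-025 cells, 2500/well, exposed 24 h at 37 C in complete medium in 1536-well qHTS. Viability as cellular ATP by CellTiter-Glo luminescence; AC50 from Hill fits of concentration-response data.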

Test [20] in a line: qHTS assay for small molecule agonists of the antioxidant response element (ARE) signaling pathway measured by Nrf2-dependant transcriptional activity - cell viability counter screen (AID 720653; active = well fitted curve in the direction sought with a large enough effect in the repeat runs; an effect the other way counts as inactive or inconclusive; also: potency is read from the fitted curve at half-maximal effect; as to max response: % is scaled to controls: 0 for no effect and ±100 for the full control effect). The following applies: ARE-bla HepG2 viability, CellTiter-Glo ATP luminescence, 16 h; max response: hits give low values. The gist of the method:
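ARE-bla HepG2 cells (2,000/well) rested 5 hrs at 37C/5% CO2, then exposed to compounds in DMSO for 16 hrs. Viability was read in the same wells as intracellular ATP by luminescence, 30 min at room temperature after reagent addition.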

With `Cc1cccc([N+](=O)[O-])c1C`, the result in [1], in [2], in test [3], in test [4], in test [6] and in test [7] was inactive. In addition, in test [8], the result was inactive. The Potency entry in test [5], in test [9], in test [10], in [11], in [12] and in test [13] was “inactive” in each case. Further, the Potency result in test [14], in [15], in test [16], in [17], in [18] and in [19] was “inactive” each time. For the same molecule, the max response in test [20] was 4.89% and -2.35%.
Take `O[C@@H]([C@H](O)[C@@H](O)CBr)[C@@H](O)CBr`: the molecule was called inactive in [1], in test [2], in test [3], in [4], in [6] and in [7]. Moreover, in test [8], the result was inactive. Further, the Potency entry in test [5], in test [9], in test [10], in test [11], in [12] and in test [13] was “inactive” throughout. Moreover, the Potency result in test [14], in [15], in test [16], in test [17], in test [18] and in test [19] was “inactive” in each case. For the same molecule, the max response in test [20] is 2.11%.
For `CC1(C)CC(N=C=O)CC(C)(CN=C=O)C1` (centres undefined), the molecule was classed as inactive in test [1], in test [2], in test [3], in [4], in [6] and in test [7]. In addition, in test [8], the molecule was classed as inactive. Also, the Potency result in [5], in test [9], in test [10], in test [11], in test [12] and in test [13] was “inactive” each time. Further, the Potency result in test [14], in test [15], in [16], in test [17], in test [18] and in test [19] was “inactive” throughout. For the same molecule, the max response in test [20] was 6.59% and -15.1%.
Regarding `CCC(O)OC(O)CC` (centres undefined), the result in test [1], in test [2], in [3], in [4], in test [6] and in test [7] was inactive. Also, in test [8], the call was inactive. The Potency result in test [5], in test [9], in [10], in test [11], in test [12] and in test [13] was “inactive” throughout. Moreover, the Potency entry in test [14], in test [15], in test [16], in test [17], in test [18] and in test [19] was “inactive” throughout. The max response in test [20] was 1.91% [middle of 4 runs].
Turning to `O=C1c2ccccc2C(=O)C1c1ccc2ccccc2n1`, the call in test [1], in test [2], in test [3], in test [4], in test [6] and in [7] was inactive. The result in test [8] was inactive. For the same molecule, the Potency result in test [5], in [9], in test [10], in test [11], in [12] and in test [13] was “inactive” throughout. The Potency entry in [14], in [15], in [16], in [17], in [18] and in test [19] was “inactive” throughout.
Regarding `NC1=NC(S)C2N=CN=C2N1` (centres undefined), the outcome in test [1], in test [2], in test [3], in test [4], in test [6] and in test [7] was inactive. Moreover, the outcome in test [8] was inactive. Also, the Potency in test [5] was 2.51 µM (active); in test [9], 12.6 µM (active); in test [11] it was 1.58 µM (active); in test [12] it was 6.31 µM (active); in test [13], 12.6 µM (active); in [14] it was 20 µM (active). In addition, the Potency in [15] is 20 µM (active); in test [16], 12.6 µM (active); in test [17], 10 µM (active); in test [18] it was 10 µM (active); in test [19] it was 3.16 µM (active); in test [20], 5.01 µM (active). For the same molecule, in [10], the Potency result is “inactive”.
